HTR5A ag: HTR5A agonism, opioid heterodimer counter-screen; HTR5A agonist assay, luminescence, cell-based; 340,000 compounds, 0.61% hits; AID 504692; activation, % at 9.3 µM; in the data active = activation mostly above about 9.5%, no sharp cut-off; inactive = mostly below about 7.6%;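 note: 0% = cells with vehicle only and 100% = reference agonist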
Target sequence (P47898 whole entry, looked up): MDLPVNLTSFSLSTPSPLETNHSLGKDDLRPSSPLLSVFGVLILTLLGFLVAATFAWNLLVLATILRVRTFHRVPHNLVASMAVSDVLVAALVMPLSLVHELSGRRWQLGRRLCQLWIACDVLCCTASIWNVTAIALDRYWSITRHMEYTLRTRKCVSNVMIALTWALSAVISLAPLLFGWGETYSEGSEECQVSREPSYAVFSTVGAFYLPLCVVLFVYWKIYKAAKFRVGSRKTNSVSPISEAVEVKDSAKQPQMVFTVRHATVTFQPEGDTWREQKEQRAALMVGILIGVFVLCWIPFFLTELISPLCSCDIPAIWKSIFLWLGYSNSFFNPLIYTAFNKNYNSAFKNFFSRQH
MOR-DOR ag: OPRM1-OPRD1 heterodimerization agonism; P35372+P41143; cells, luminescence; activation, % at 9.3 µM; 340,000 compounds, 0.3% hits; in the data active = activation above about 18%;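 note: 0% = vehicle-treated cells and 100% = reference agonist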
MOR-DOR inv ag: inverse agonists of human mu-delta opioid receptor heterodimerization. 340,000 compounds, 0.21% hits. cell-based MOR-DOR heterodimer luminescence, inverse agonism. inhibition, % at 9.3 µM. P35372+P41143; in the data active = inhibition above about 22%, passing the limit was not always enough;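 note: 0% = cells with DMSO and 100% = wells without cells with DMSO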
HTR5A inv ag: inverse agonist of human HTR5A in OPRM1-OPRD1 counter-screen; AID 504634; P47898; 340,000 compounds, 0.083% hits; HTR5A cell line, luminescence, inverse agonism; inhibition, % at 9.3 µM; in the data active = inhibition mostly above about 23%, no sharp cut-off; inactive = mostly below about 18%;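 note: 0% = cells with DMSO and 100% = no-cell wells with DMSO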
MOR-DOR inv conf: confirmation of human OPRM1-OPRD1 heterodimerization inverse agonists | shares compounds with MOR-DOR inv ag | cells expressing OPRM1/OPRD1 heterodimer, luminescence | inhibition, % at 9.3 µM | 580 compounds, 20% hits | AID 504900; in the data active = inhibition above about 32%;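 note: 0% = cells with DMSO and 100% = wells lacking cells with DMSO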
HTR5A inv count: HTR5A inverse agonism, opioid heterodimer counter-screen. shares compounds with MOR-DOR inv ag. HTR5A-expressing cells, luminescence. inhibition, % at 9.3 µM. 580 tested, under 10 active. AID 504914; call rule not given here;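 note: 0% = cells with DMSO and 100% = no-cell wells with DMSO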
Active calls of the source: *; i = inactive; . = no result given. Only some compounds are listed: those with a hit (about 1.1% of all), similar ones and a draw of the others.

SMILES	HTR5A ag	MOR-DOR ag	MOR-DOR inv ag	HTR5A inv ag	MOR-DOR inv conf	HTR5A inv count
CCc1nnc(NC(=O)CCC(=O)Nc2ccc(OC)cc2OC)s1	-1.9	-1.9	10.2	14.2	.	.
CC(=O)CSc1ccc(S(=O)(=O)N2CCN(C)CC2)cn1	1.4	-4.0	14.8	-3.8	.	.
Cc1ccc(C(=O)COC(=O)CCN2C(=O)C3C4CCC(C4)C3C2=O)cc1[N+](=O)[O-] (stereo not given)	-6.0	-9.9	54.7*	20.7	47.7*	20.6
O=C(Cn1cc(S(=O)(=O)Cc2cccc([N+](=O)[O-])c2)c2ccccc21)N1CCOCC1	1.7	-4.5	23.2	-4.0	.	.
CCN(CC)CC(C)(C)C(=O)/C=C/c1ccc(/C=C/C(=O)C(C)(C)CN(CC)CC)cc1	-1.5	-8.9	43.4*	5.6	-1.6	23.8
Cc1nn(-c2ccc(Cl)cc2)c(=O)c2ccccc12	-4.2	-3.3	17.0	10.3	.	.
O=C(/C=C/c1ccccc1)NNc1ccc(Cl)cc1	-5.4	-6.0	30.9*	13.9	10.6	-6.5
O=C(Nc1cc2c3c(c1)CC(=O)N3CCC2)c1c(F)cccc1F	-0.1	-2.3	15.3	-4.1	.	.
Nc1cccc(-c2c[nH]c3ncc(-c4cccnc4)cc23)c1	-4.8	-2.0	11.8	-3.5	.	.
Cc1ccc(OCCCN2C(=O)C(=O)c3cccc(C)c32)cc1	-1.0	-8.3	45.0*	2.7	12.3	5.1
Cc1cc(C(=O)COC(=O)c2ccc3c(c2)OCO3)c(C)n1CC1CCCO1 (stereo not given)	1.6	-1.0	5.0	-4.6	.	.
COc1cccc(NC(=O)CN(C)C(=O)CCNC(=O)c2ccccc2OC)c1	3.7	-2.3	11.8	-10.2	.	.
Cn1c(N=Nc2ccccc2)nc2ccccc21	6.7	-9.6	43.1*	-17.3	-25.0	-13.4
CCCCN(C(=O)c1cc(-c2ccco2)nc2ccccc12)c1c(N)n(CCC)c(=O)[nH]c1=O	0.8	-0.5	2.0	-2.0	.	.
CCCCC[C@@H]1C=C(C(=O)O)[C@H](c2ccc3c(c2)OCO3)N1S(=O)(=O)c1ccc(C)cc1	-2.5	-2.8	12.8	9.4	.	.
O=C(COC(=O)c1ccccn1)c1cccc(Br)c1	-2.2	-7.2	37.1*	16.6	13.8	9.0
O=C(Nc1ccccc1C(=O)O)c1ccccc1	-2.6	0.0	0.1	-11.2	.	.
O=C(CN1C(=O)C2C3C=CC(C3)C2C1=O)OCC(=O)c1ccc(Cl)c([N+](=O)[O-])c1 (stereo not given)	-8.4	-14.1	77.9*	21.2	83.8*	19.0
CCn1nc([N+](=O)[O-])c(C(C#N)c2nc3cc(C(F)(F)F)ccc3s2)c(Cl)c1=O (stereo not given)	-1.5	-5.8	30.9*	1.4	-3.9	-73.4
CNC(=O)Cn1ncc2c(C)n(Cc3ccc(C)cc3)c(C)c2c1=O	0.4	-1.9	10.7	24.8	.	.
CCOC(=O)C(=O)NNc1ccc(C)cc1	0.6	-6.0	31.1*	-2.1	-1.3	19.4
COc1ccccc1NNC(=O)c1cc(C(C)(C)C)nn1Cc1ccccc1	7.5	-3.7	19.0	-11.8	.	.
CC(=O)N(/N=C1\Sc2ccccc2C1=O)c1cccc(C)c1	-14.1	-10.8	53.3*	30.9	44.4*	-6.7
Cc1ccc(C(=O)CNc2ccc(C)cc2C)cc1	2.8	-4.7	26.1*	-6.2	1.3	20.5
CCCCCCC[C@@H](C/C=C/CCC(=O)N(C)C/C(=C/Cl)C/C(=C\C(=O)N1CC(OC)=CC1=O)OC)OC	0.1	-8.4	39.2*	-0.5	-22.1	-119.7
SMILES	HTR5A ag	MOR-DOR ag	MOR-DOR inv ag	HTR5A inv ag	MOR-DOR inv conf	HTR5A inv count
Cc1cccc(NC(=S)NC(=O)c2ccco2)n1	-3.3	-3.2	21.8*	-13.8	-35.0	-89.7
Cc1ccc(Cl)c2c1NC(=O)C2=O	-4.4	-18.7	85.9*	22.5	74.3*	9.1
CC(=O)OCC1(C)CN(c2ccccc2)N(C(=O)c2ccc(F)cc2)C1=O (stereo not given)	-0.5	-6.1	44.3*	1.2	27.4	-9.4
COc1ccc(C)cc1NC(=O)CCNS(=O)(=O)c1ccc2c(c1)CCC(=O)N2	2.5	-2.7	13.8	15.5	.	.
Cc1cc(C)c(S(=O)(=O)NCC(c2cccnc2)N2CCN(Cc3ccccc3)CC2)c(C)c1 (stereo not given)	-0.9	-0.2	1.2	3.7	.	.
Cc1cc(=O)oc2cc(OCC(=O)NCCc3c[nH]c4ccc(F)cc34)ccc12	-1.9	-1.3	7.1	-28.6	.	.
O=C1C(=O)N(CNc2cccnc2)c2ccccc21	0.3	-10.1	51.2*	9.0	14.5	5.8
CN1C(=O)C(O)(C2COC(C)(C)CC2=O)c2ccccc21 (stereo not given)	-2.0	-7.6	31.8*	5.0	9.6	-0.8
CCN(CC)S(=O)(=O)c1ccc(/C=C/C(=O)OCC(=O)NCc2ccco2)cc1	-3.0	-0.9	3.7	7.4	.	.
CCOc1ccc(CNC23CN4CN(CN(C4)C2)C3)cc1	2.1	-2.5	15.7*	-5.4	28.3	9.3
Cc1cccc2c1N(C)C(=O)C2=O	-2.7	-4.4	25.4	7.0	.	.
O=C(CC1(O)C(=O)Nc2ccccc21)c1ccc(-n2cnnn2)cc1 (stereo not given)	-4.4	-8.8	40.1*	14.8	32.8*	-1.2
O=C(Nc1ccc(Br)cc1)N1CCCCCCC1	1.9	-5.8	33.1*	6.3	-67.7	-18.4
CCOCCOc1cccc(C(=O)NC(c2ccccc2)c2ccccc2)c1	0.5	-1.6	8.0	-2.0	.	.
CC(C)(C)OC(=O)C[C@@H]1C/C=C\C[C@H](CC(=O)N(CCO)Cc2ccccc2)C(=O)NC[C@@H](c2ccccc2)OC1=O	-10.0	-12.2	56.3*	36.3	-426.6	-0.9
Cc1ccc([N+](=O)[O-])cc1N=C1C(=O)Nc2ccccc21	-6.8	-11.2	49.9*	25.7	-51.2	-100.5
O=C(COC(=O)c1cnccn1)c1ccc(Cl)c([N+](=O)[O-])c1	-6.3	-15.4	81.5*	13.4	-113.2	-46.2
CN(C)c1ccc(S(=O)(=O)N(C)C)cc1NC(=O)Cc1cccc2ccccc12	-1.6	-0.1	0.8	-15.2	.	.
C=CCn1c(N)c(C(=O)OCCC)c2nc3ccccc3nc21	0.8	-9.0	48.5*	-3.0	-21.7	-93.8
CCN1CCN(c2ccc(NC(=O)c3cc(S(=O)(=O)N4CCCC4)ccc3Cl)cc2)CC1	7.7	-2.6	10.7	-21.3	.	.
COc1c(-c2ccccc2)oc2c(ccc3occc32)c1=O	2.5	0.4	-1.8	-6.3	.	.
CCOC(=O)c1c(NC(=O)CC(C)C)sc(C(C)=O)c1C	5.5	5.5	-32.1	-26.6	.	.
CCN(CC)CCCN(C(=O)c1ccc(Br)cc1)c1nc(-c2ccc(OC)cc2)cs1	2.3	6.5	-36.0	4.5	.	.
COc1ccc(C(=O)CNc2ccc(C)cc2C)cc1	3.4	-6.6	32.5*	-8.9	70.3*	1.9
Cc1ccc(C(=O)Nc2ccccc2[N+](=O)[O-])cc1S(=O)(=O)N1CCOCC1	1.7	-5.5	39.0*	-2.8	-430.2	4.8
COC(=O)CN1C(=O)C(O)(CC(=O)c2cccc(Br)c2)c2ccccc21 (stereo not given)	-7.1	-8.4	42.7*	21.1	16.8	7.0
O=c1c2c3c(sc2n2cnnc2n1Cc1ccccc1)CN(Cc1ccccc1)CC3	-7.5	-6.2	33.7*	22.0	-37.2	-27.0

Source: PubChem
